Assay results from PubChem BioAssay AID540256 (National Center for Advancing Translational Sciences (NCATS), 2011).
In all, about 300,000 compounds went through this assay and about 3,700 (1.2%) were called active. Entries that show only a call come without a potency. Roughly 20% stayed inconclusive and do not appear here. The call rests on the fitted dose curve; tested in HEK293 cells. Many of the other results were omitted from the sample, so actives are more common in it than they were.

Assay: qHTS for Inhibitors of binding or entry into cells for Lassa Virus; further: nearly all actives have a fitted effect of over 50% in size
Settings: Lassa virus pseudotype entry inhibition, cell reporter; series mostly up to 37.9 µM
Potency means the concentration at half of the fitted maximal effect.

| Compound | Potency |
| --- | --- |
| COc1ccccc1-c1c(C)nn2c(C)c(C(C)=O)cnc12 | inactive |
| Cc1cc(C)c(NC(=O)CN2C(=O)c3cccnc3Oc3ccc(Cl)cc32)c(C)c1 | inactive |
| COc1ccc(Cc2nc3ccc(C(=O)NCC4CCOCC4)cc3o2)cc1OC | inactive |
| COc1cccc(-c2cc(C(=O)N/N=C/c3ccc(OC)c(COC(C)=O)c3)c3ccccc3n2)c1 | inactive |
| CC(C)(C)c1ccc(Oc2ccc(N)cc2)cc1 | 0.651 µM (active) |
| CCn1c(SCC(=O)Nc2ccc(Br)cc2)nc2sc3c(c2c1=O)CCN(C)C3 | inactive |
| COc1cc(NC(=O)c2ccccc2NS(=O)(=O)c2ccc(Cl)s2)cc(OC)c1 | 11.2 µM (active) |
| CN(CC(=O)Nc1cccc(F)c1)C(=O)C1CC(=O)N(CCc2ccccc2)C1 (stereo not given) | inactive |
| O=C(c1ccccc1)C(Cn1cncn1)C(Sc1ccccc1)c1ccccc1 (stereo not given) | 22.4 µM (active) |
| CCOc1ccc(NC(=O)COC(=O)C2CCC(=O)N2)c([N+](=O)[O-])c1 (stereo not given) | inactive |
| CC(=O)Nc1cccc(NC(=O)c2c(-c3ccccc3)noc2C)c1 | inactive |
| CCc1cccc(C)c1NC(=S)N(CCCN1CCN(C)CC1)Cc1cccs1 | inactive |
| CN(C)CCCN(C(=O)c1ccc(S(=O)(=O)N2CCCCCC2)cc1)c1nc2cc3c(cc2s1)OCCO3 | 14.1 µM (active) |
| N#C/C(=C/c1ccc(N2CCCCC2)o1)C(=O)NCCc1c[nH]c2ccccc12 | 7.08 µM (active) |
| O=C(N/N=C/c1ccc(OC(=O)c2ccccc2Cl)cc1)c1ccc(O)cc1 | inactive |
| COc1ccc(OCC(=O)NNC(=O)C2CCC2)cc1 | inactive |
| Cc1ccc(S(=O)(=O)N/N=C(\c2ccccc2)C2CC2)cc1 | inactive |
| COc1ccc(-c2cc(C(=O)n3cnc4ccccc43)c3ccccc3n2)cc1 | inactive |
| Cc1ccc(-n2ncc3c2CC(C)(C)CC3NC(=O)Cc2c(C)noc2C)cc1 (stereo not given) | inactive |
| CCC(=O)N1CCN(c2ccccc2NC(=O)COc2cccc(C)c2C)CC1 | inactive |
| O=C(Nc1ccc2nc(SCCOc3ccccc3)sc2c1)c1ccco1 | inactive |
| COc1ccc(C(=O)N2CCN(c3ccc(C(C)=O)cc3F)CC2)cc1S(=O)(=O)NC1CC1 | inactive |
| CSc1ccccc1N1CCN(CCCCCC(=O)NC2CCCc3ccccc32)CC1 (stereo not given) | 11.6 µM (active) |
| O=C(COC(=O)c1n[nH]c2ccccc12)Nc1ccccc1Br | inactive |
| O=C(Nc1ccn(Cc2ccccc2F)n1)c1ccc(COc2ccc(Cl)cc2Cl)o1 | 10 µM (active) |
| CCN(CC)c1ccc(/C=N/Nc2nc(C)cc(=O)[nH]2)cc1 | inactive |
| O=C(CCCCCCCC(=O)N1CCCCC1)N1CCCCC1 | inactive |

| Compound | Potency |
| --- | --- |
| COC(=O)c1ccc(C(=O)OC)c(NC(=S)N2CCCCC2)c1 | inactive |
| COc1ccc(CN2CCN(C(=O)CCC(=O)Nc3nnc(C(C)C)s3)CC2)cc1F | inactive |
| CC(=O)Nc1ccc(S(=O)(=O)NCC(=O)OCC(=O)c2ccc[nH]2)cc1 | inactive |
| Cc1c(C)c(C)c(S(=O)(=O)N2CCC3(CC2)OCCO3)c(C)c1C | inactive |
| COC1=CC(=O)OC(c2ccc(OC)cc2)C1 (stereo not given) | inactive |
| Cc1nc(N2CCC(C)CC2)c2c(C)c(C(=O)Nc3cc(F)ccc3C)sc2n1 | inactive |
| O=C(Nc1ccccc1Cl)O/N=C(/c1ccccc1)c1ccccn1 | inactive |
| COc1ccc(-c2nc(-c3ccccc3)no2)c(OC)c1 | 1.64 µM (active) |
| CCOc1ccc(-n2c(SCC(=O)Nc3cc(C(=O)O)ccc3Cl)nc3ccccc3c2=O)cc1 | inactive |
| COc1cccc(CNC(=O)c2ccc3c(c2)sc2nc(-c4cccc(OC)c4)cn23)c1 | inactive |
| CCC(=O)/C(=C(/O)c1ccccc1)c1nc2ccccc2[nH]1 | inactive |
| O=C(NCCCN1CCCC1=O)C(=O)NCC1OCCN1S(=O)(=O)c1ccc(Br)cc1 (stereo not given) | inactive |
| CC/C(C)=N/Nc1nc2sc3c(c2c(=O)[nH]1)CC(C)(C)OC3 | 5.01 µM (active) |
| Cc1ccc2c(=O)cc(C(=O)Nc3sc4c(c3C(=O)NCc3cccnc3)CCCC4)oc2c1 | inactive |
| CC1=NN(C(N)=S)C(=O)C1N=Nc1cc(Cl)ccc1Cl (stereo not given) | inactive |
| C/C(CC(=O)Nc1ccc(Cl)cc1)=N\NC(=O)C(=O)NCCO | inactive |
| CCOC(=O)c1csc(CCNC(=O)c2oc3c(Cl)cc(C)cc3c2C)n1 | inactive |
| O=C(NC(Nc1nc2ccc([N+](=O)[O-])cc2s1)(C(F)(F)F)C(F)(F)F)c1ccccc1 | 0.92 µM (active) |
| Cc1ccc(OCC(=O)N/N=C/c2ccncc2)cc1 | inactive |
| COc1ccccc1CNC(=O)C(=O)NCC(c1ccco1)S(=O)(=O)c1ccc(F)cc1 (stereo not given) | inactive |
| Cn1c(N)c(C(=O)COC(=O)c2cccc(S(=O)(=O)N3CCOCC3)c2)c(=O)n(C)c1=O | inactive |
| Cc1ccc(-c2cc(C(=O)NC3CCN(Cc4ccccc4)CC3)c3ccccc3n2)cc1 | inactive |
| CC(C=Cc1ccccc1)=NNS(=O)(=O)c1ccc([N+](=O)[O-])cc1 | inactive |
| CCN(CC(=O)Nc1ccccc1OC)C(=O)CC1CC2CCC1C2 (stereo not given) | inactive |
| CCOC(=O)N1CCC(NC(=O)c2cnn(-c3cccc(C)c3)c2C2CCN(C(=O)OC(C)(C)C)CC2)CC1 | inactive |
| COc1ccc(NC(=O)/C(C#N)=C\c2cc(OC)c(OCc3ccc(C(=O)O)cc3)cc2Br)cc1 | inactive |
| Cc1ccc(/C=N/NC(=O)C2=NNC(c3ccccc3)(c3ccccc3)C2)c(O)c1 | 14.1 µM (active) |

| Compound | Potency |
| --- | --- |
| Cc1ccc(NC2CCCN(C(=O)CCc3cn[nH]c3)C2)cc1C (stereo not given) | inactive |
| COC(=O)c1cc(C(=O)OC)n2ccc3cc(OC)c(OC)cc3c12 | inactive |
| CCN1CCC(N(Cc2ccc(F)cc2)C(=O)Nc2cc(C)ccc2C)CC1 | inactive |
| c1ccc2c(c1)OC1OC2Oc2ccccc21 | inactive |
| COc1ccc(OCCNC(=O)c2cc(C3CC3)nc3c2cnn3C(C)C)cc1 | inactive |
| COc1ccc(C2=NOC3(CC(=O)N(c4ccc(C)cc4)C3=O)C2)cc1 (stereo not given) | inactive |
| O=C(CCCN1C(=O)/C(=C\c2ccccc2)SC1=S)Nc1ccccc1O | inactive |
| CCc1ccc(C(CNc2nc(C(F)(F)F)nc3ccccc23)N(C)C)cc1 (stereo not given) | 10 µM (active) |
| CN(c1cccc(NC(=O)Nc2ccc(Cl)cc2)c1)S(C)(=O)=O | inactive |
| O=C(COC(=O)c1cnccn1)Nc1ccc(Cl)cc1C(F)(F)F | inactive |
| O=C(Nc1nc2ccc([N+](=O)[O-])cc2s1)c1ccc(S(=O)(=O)N2CCCc3ccccc32)cc1 | 12.6 µM (active) |
| COc1cccc(/C=N/NC(=O)c2[nH]nc3c2CCc2ccccc2-3)c1O | 12.6 µM (active) |
| O=C(Nc1cccc(S(=O)(=O)N2CCOCC2)c1)C12CC3CC(CC(C3)C1)C2 | inactive |
| Cc1nc(/N=C(\N)NC(=O)NC2CCCCC2)nc2ccccc12 | 22.4 µM (active) |
| Nc1ncc(-c2cc3ccccc3oc2=O)s1 | inactive |
| Fc1ccc(N2CCN(Cc3ccc4c(c3)OCO4)CC2)cc1 | inactive |
| CC(C)(CNC(=O)Cc1ccc(Cl)cc1Cl)N1CCOCC1 | inactive |
| Oc1ccc(Cl)cc1/C=N/c1nc2ccccc2[nH]1 | inactive |
| NC(=O)C1(Nc2ccc(-c3ccccc3)cc2)CCCC1 | inactive |
| Cc1nn(-c2ccccc2)c(C)c1C(=O)OCC(=O)NC(=O)NC1CCCCC1 | inactive |
| CCOc1ccc(NC(=O)CN(C)C(=O)Cc2sc(C)nc2-c2ccc(F)cc2)cc1OCC | inactive |
| COc1cccc(/C(C)=N/Nc2ncc(Cl)cc2Cl)c1 | inactive |
| COc1ccc(N=C2C=CC(=O)O2)cc1 | inactive |
| COc1ccc(-c2cn3nc(N4CCC(C(=O)Nc5cccc(C)c5C)CC4)sc3n2)cc1 | inactive |
| S=C(Nc1ccccc1)Nc1ccc2ccccc2c1 | inactive |
| CCOc1ccc(N/C=C/C(=O)c2ccccc2)cc1 | 7.08 µM (active) |
| Cc1cc(Cl)nc(NC(=O)Nc2cccc(Cl)c2)n1 | inactive |

| Compound | Potency |
| --- | --- |
| COc1cccc2c1C(=O)c1c(O)c3c(c(O)c1C2=O)CC(O)(C(C)=NNC(=O)c1ccc(Cl)c(Cl)c1)CC3OC1CC(N)C(O)C(C)O1 (stereo not given) | 0.398 µM (active) |
| CCN(CC)S(=O)(=O)c1ccc(N(C)CCc2ccc(OC)c(OC)c2)nc1 | inactive |
| COC(=O)c1ccccc1NC(=O)C(Cc1ccccc1)N1Cc2ccccc2C1=O (stereo not given) | inactive |
| CCOC(=O)Nc1ccc(NC(=O)OCC)cc1 | inactive |
| NC(=O)c1ccccc1N(Cc1ccccc1)S(=O)(=O)c1ccccc1 | inactive |
| Cn1c(SCC(=O)N2CCCc3ccccc32)nc2ccccc2c1=O | 12.6 µM (active) |
| O=C(CN1CCN(c2ccc(O)cc2)CC1)NC1CCCc2ccccc21 (stereo not given) | inactive |
| O=C(NCc1cccnc1)c1cn(-c2ccccc2)nc1-c1cccs1 | inactive |
| O=C1/C(=C\c2ccc([N+](=O)[O-])cc2)CS(=O)(=O)C/C1=C/c1ccc([N+](=O)[O-])cc1 | 3.55 µM (active) |
| Cc1ccc(S(=O)(=O)Nc2ccc(F)c(S(=O)(=O)N3CCOCC3)c2)cc1 | inactive |
| Cc1cccc(C(=O)N[C@H](C(=O)NCc2cccs2)C(C)C)c1 | inactive |
| CCN(C(=O)COC(=O)c1ccccc1O)c1cccc2ccccc12 | inactive |
| S=C(NN=C1CCN(Cc2ccccc2)CC1)NC1CCCCC1 | inactive |
| c1ccc(C(c2ccccc2)N2CCN(Cc3nnnn3C3CCCCC3)CC2)cc1 | 11.6 µM (active) |
| O=C(NC(=O)c1ccccc1)NC(=O)c1ccccc1 | inactive |
| Cc1onc(-c2ccccc2Cl)c1C(=O)OCc1nnc(-c2ccccc2)o1 | inactive |
| COc1cc(C(c2c(NC(=O)c3ccco3)sc(C)c2C)N2CCOCC2)cc(OC)c1OC (stereo not given) | inactive |
| CC(=NNC(=O)c1ccncc1)c1ccc(Cl)c(Cl)c1 | inactive |
| Cc1ccccc1NC(=O)c1cc(S(=O)(=O)N2CCOCC2)cs1 | inactive |
| Cc1cc(C)c2nc(N3CCCC3)c(C#N)cc2c1 | inactive |
| CCCOc1ccc(C(=O)C(CCC(CNCC)C(=O)c2ccc(OCCC)cc2)CNCC)cc1 (stereo not given) | 13 µM (active) |
| Cc1cc(C)cc(NC(=O)NC2CCCCCCC2)c1 | inactive |
| COc1ccc(CC(=O)NC(C)c2ccc(Cl)c(Cl)c2)cc1S(=O)(=O)N1CCOCC1 (stereo not given) | inactive |
| CN(CC(=O)Nc1ccccc1C(F)(F)F)C(=O)Cc1ccccc1F | inactive |
